The text below walks through data of article PMC7862700, “An all-to-all approach to the identification of sequence-specific readers for epigenetic DNA modifications on cytosine”.

Assay in all cases: DAPPL (digital affinity profiling via proximity ligation, sequencing); 10 mM Tris-HCl pH 7.5, 50 mM NaCl, 1 mM DTT, 4% glycerol, room temperature, 30 min; GST-TFs on glutathione beads, 16-mer random dsDNA library, 0.1% formaldehyde crosslink after washing; high values mean tight binding
One assay deals with T1, FEV (Homo sapiens, UniProt Q99581 1-238).
T1 sequence: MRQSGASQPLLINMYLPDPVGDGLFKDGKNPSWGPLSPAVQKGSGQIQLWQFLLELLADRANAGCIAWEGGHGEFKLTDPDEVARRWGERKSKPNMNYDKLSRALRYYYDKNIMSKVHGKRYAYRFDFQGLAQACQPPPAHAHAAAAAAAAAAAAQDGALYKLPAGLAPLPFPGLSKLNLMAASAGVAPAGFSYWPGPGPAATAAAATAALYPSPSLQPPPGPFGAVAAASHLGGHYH
Conditions: protein: recombinant; tags: N-terminal GST; dsDNA, one strand shown. In outline:
(§1)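 Binding signal is each hexamer's read frequency for a factor divided by its frequency in the tag-only sample. The factors were GST-fused human transcription factors from yeast, captured on glutathione beads, DNA-barcoded and pooled with that sample. Pools were incubated with 200 nmole of a random double-stranded 16-mer DNA library in Tris/NaCl/DTT/glycerol buffer at room temperature for 30 min, then washed, crosslinked with 0.1% formaldehyde, proximity-ligated with BsaI/T4 ligase (1 h, 37 °C), PCR-amplified and sequenced on an Illumina NextSeq500.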

A further assay has as its target ETV5 (Homo sapiens, UniProt P41161 1-510). Conditions: protein: recombinant; tags: N-terminal GST; dsDNA, one strand shown. In short, it runs like this: as §1
The target of another assay is HSF1 (Homo sapiens, UniProt Q00613 1-529). As to conditions: protein: recombinant; tags: N-terminal GST; chain copies: 3; dsDNA, one strand shown. In short, it runs like this:
as §1

The next assay has as its target T2, SPIC (Homo sapiens, UniProt Q8N5J4 1-248).
T2 sequence: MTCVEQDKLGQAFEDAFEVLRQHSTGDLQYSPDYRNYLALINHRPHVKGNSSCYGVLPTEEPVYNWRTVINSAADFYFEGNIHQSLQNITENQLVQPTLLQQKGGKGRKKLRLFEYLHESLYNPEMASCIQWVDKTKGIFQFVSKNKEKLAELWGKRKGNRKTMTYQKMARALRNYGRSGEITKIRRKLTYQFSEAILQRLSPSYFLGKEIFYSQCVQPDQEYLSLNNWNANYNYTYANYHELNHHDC
Conditions: protein: recombinant; tags: N-terminal GST; dsDNA, one strand shown. In short, it runs like this:
as §1

The target in a further assay is ELF4 (Homo sapiens, UniProt Q99607 1-663). Conditions: protein: recombinant; tags: N-terminal GST; dsDNA, one strand shown. In short, it runs like this:
as §1

The target of another assay is T3, ELK4 (Homo sapiens, UniProt P28324-2 1-405).
T3 sequence: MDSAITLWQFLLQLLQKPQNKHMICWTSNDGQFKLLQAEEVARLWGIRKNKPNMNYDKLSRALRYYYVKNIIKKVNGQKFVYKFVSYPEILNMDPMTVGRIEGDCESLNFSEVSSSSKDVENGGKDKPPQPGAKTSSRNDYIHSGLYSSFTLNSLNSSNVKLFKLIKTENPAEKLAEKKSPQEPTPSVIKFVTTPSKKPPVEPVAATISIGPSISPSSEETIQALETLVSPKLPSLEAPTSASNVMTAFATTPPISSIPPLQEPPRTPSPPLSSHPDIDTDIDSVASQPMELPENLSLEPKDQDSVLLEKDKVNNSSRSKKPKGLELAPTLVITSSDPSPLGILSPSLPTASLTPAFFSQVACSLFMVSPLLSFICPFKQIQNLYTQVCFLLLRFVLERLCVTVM
As to conditions: protein: recombinant; tags: N-terminal GST; dsDNA, one strand shown. In short, it runs like this:
as §1

For a further assay, the target named is T4, ETV2 (Homo sapiens, UniProt O00321 1-342).
T4 sequence: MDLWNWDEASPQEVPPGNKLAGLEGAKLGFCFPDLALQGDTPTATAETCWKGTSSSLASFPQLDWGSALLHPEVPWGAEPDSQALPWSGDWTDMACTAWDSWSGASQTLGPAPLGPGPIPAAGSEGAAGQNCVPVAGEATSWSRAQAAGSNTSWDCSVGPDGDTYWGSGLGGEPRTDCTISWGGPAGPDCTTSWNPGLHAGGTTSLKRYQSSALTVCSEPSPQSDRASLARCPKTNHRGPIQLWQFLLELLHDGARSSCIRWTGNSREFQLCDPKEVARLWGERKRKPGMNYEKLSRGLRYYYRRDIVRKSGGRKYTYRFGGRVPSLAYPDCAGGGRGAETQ
As to conditions: protein: recombinant; tags: N-terminal GST; dsDNA, one strand shown. In outline: as §1

The target of the next assay is T5, ELF3 (Homo sapiens, UniProt P78545 1-371).
T5 sequence: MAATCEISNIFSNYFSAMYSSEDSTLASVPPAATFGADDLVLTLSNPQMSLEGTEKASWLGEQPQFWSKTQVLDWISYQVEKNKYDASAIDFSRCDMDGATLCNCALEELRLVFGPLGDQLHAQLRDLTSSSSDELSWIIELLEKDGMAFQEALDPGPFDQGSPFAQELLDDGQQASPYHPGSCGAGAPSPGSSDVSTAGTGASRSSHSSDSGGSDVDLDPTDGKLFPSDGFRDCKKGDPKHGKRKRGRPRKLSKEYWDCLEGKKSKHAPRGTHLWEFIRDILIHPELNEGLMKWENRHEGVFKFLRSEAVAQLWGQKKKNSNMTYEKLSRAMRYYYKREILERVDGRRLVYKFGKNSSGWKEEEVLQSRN
As to conditions: protein: recombinant; tags: N-terminal GST; dsDNA, one strand shown. In outline:
as §1

The next assay deals with CRX (Homo sapiens, UniProt O43186 1-299). Conditions: protein: recombinant; tags: N-terminal GST; dsDNA, one strand shown. In short, it runs like this:
as §1

The next assay deals with ETV1 (Homo sapiens, UniProt P50549 1-477). Conditions: protein: recombinant; tags: N-terminal GST; dsDNA, one strand shown. In short, it runs like this:
as §1

Another assay deals with T6, ERF (Homo sapiens, UniProt P50548 1-548).
T6 sequence: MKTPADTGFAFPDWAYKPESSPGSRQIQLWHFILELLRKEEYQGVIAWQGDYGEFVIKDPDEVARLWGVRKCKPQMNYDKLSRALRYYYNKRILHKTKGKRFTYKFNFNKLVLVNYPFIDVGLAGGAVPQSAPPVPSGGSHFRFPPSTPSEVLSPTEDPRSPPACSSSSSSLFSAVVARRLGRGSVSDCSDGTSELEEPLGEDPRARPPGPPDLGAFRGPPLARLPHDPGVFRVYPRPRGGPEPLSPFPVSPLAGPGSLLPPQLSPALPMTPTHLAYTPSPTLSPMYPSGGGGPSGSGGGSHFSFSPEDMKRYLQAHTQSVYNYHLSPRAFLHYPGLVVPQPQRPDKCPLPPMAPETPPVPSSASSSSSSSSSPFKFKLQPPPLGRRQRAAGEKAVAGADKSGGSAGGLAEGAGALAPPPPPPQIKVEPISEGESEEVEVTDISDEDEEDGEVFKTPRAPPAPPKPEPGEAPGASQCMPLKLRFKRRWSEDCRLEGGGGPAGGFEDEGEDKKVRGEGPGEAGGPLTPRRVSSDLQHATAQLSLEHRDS
Conditions: protein: recombinant; tags: N-terminal GST; dsDNA, one strand shown. In short, it runs like this: as §1

The target in a further assay is T7, ETV3L (Homo sapiens, UniProt Q6ZN32 1-361).
T7 sequence: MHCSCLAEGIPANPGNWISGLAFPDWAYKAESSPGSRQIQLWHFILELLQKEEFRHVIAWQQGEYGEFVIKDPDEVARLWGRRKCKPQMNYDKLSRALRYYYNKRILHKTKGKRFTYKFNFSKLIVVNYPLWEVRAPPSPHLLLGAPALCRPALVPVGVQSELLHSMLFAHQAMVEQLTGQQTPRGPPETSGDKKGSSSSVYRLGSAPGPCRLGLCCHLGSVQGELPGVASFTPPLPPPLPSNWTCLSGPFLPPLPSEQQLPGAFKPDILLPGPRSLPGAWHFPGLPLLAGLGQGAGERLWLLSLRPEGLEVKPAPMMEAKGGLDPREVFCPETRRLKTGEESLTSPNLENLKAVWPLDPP
As to conditions: protein: recombinant; tags: N-terminal GST; dsDNA, one strand shown. In short, it runs like this: as §1

The target of a further assay is T8, ETS2 (Homo sapiens, UniProt P15036 1-469).
T8 sequence: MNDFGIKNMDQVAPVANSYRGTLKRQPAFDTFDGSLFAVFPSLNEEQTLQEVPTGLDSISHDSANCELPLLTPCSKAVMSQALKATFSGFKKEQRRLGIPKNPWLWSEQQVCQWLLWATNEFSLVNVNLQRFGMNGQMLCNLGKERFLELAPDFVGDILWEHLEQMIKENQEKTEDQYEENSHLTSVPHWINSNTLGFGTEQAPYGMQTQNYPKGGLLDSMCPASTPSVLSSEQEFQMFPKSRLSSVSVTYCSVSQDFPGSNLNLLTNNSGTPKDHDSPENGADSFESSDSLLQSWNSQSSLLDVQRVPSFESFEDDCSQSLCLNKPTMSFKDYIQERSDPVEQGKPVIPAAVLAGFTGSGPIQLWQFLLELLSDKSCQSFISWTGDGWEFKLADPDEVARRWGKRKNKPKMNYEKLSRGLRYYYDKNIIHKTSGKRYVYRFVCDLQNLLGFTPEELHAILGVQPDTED
Conditions: protein: recombinant; tags: N-terminal GST; dsDNA, one strand shown. In short, it runs like this:
as §1

The target in a further assay is T9, SPDEF (Homo sapiens, UniProt O95238 1-335).
T9 sequence: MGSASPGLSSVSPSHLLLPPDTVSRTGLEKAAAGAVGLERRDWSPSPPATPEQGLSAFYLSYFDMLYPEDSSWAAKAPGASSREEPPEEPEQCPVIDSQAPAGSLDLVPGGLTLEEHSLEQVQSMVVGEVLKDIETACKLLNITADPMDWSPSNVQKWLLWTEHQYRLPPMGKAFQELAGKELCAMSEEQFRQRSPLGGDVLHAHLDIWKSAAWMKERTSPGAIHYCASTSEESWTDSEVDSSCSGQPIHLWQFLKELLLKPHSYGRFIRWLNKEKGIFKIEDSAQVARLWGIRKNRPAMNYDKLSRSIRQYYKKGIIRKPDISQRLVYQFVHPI
As to conditions: protein: recombinant; tags: N-terminal GST; dsDNA, one strand shown. In short, it runs like this: as §1

The next assay concerns the target T10, ETV7 (Homo sapiens, UniProt Q9Y603 1-341).
T10 sequence: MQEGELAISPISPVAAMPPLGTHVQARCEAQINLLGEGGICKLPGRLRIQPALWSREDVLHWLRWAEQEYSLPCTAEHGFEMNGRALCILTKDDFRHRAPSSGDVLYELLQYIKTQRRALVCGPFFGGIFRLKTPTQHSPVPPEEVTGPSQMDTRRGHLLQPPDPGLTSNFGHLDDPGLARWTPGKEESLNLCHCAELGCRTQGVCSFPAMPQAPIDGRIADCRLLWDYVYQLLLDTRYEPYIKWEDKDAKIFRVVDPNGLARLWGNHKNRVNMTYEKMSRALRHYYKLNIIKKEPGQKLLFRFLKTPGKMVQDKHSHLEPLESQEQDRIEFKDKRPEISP
Conditions: protein: recombinant; tags: N-terminal GST; dsDNA, one strand shown. In outline:
as §1

A further assay addresses T11, ELF5 (Homo sapiens, UniProt Q9UKW6-2 1-255).
T11 sequence: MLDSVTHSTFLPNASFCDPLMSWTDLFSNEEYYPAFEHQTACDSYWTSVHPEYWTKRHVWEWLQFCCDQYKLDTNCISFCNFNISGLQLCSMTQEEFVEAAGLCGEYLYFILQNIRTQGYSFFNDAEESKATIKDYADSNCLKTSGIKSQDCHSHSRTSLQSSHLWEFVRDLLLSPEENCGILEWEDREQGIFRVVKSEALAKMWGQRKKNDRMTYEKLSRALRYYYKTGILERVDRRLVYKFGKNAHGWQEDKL
Conditions: protein: recombinant; tags: N-terminal GST; dsDNA, one strand shown. In outline:
as §1

For the next assay, the target named is T12, ETV3 (Homo sapiens, UniProt P41162-2 1-143).
T12 sequence: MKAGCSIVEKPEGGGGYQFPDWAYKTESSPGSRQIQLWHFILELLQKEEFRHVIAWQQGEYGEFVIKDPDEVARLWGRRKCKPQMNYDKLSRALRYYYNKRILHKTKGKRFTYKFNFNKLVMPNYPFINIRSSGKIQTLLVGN
As to conditions: protein: recombinant; tags: N-terminal GST; dsDNA, one strand shown. In outline:
as §1

The next assay addresses ETV6 (Homo sapiens, UniProt P41212 1-452). Conditions: protein: recombinant; tags: N-terminal GST; dsDNA, one strand shown. In short, it runs like this:
as §1

Chain of ETV5 (P41161 whole entry): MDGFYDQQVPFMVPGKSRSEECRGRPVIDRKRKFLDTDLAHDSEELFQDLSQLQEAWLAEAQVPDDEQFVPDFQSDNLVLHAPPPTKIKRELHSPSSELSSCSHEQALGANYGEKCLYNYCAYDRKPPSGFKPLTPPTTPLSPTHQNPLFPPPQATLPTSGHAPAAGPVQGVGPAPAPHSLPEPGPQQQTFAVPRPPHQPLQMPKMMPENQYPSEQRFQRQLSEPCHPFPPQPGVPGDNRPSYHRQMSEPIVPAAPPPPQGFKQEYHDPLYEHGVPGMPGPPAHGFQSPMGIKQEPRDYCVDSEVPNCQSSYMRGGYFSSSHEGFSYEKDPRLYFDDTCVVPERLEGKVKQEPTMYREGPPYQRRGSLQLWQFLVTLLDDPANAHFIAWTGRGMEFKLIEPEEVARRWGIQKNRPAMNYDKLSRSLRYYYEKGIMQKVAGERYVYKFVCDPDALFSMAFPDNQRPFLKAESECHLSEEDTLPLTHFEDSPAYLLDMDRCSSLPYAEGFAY
Chain of CRX (O43186 whole entry): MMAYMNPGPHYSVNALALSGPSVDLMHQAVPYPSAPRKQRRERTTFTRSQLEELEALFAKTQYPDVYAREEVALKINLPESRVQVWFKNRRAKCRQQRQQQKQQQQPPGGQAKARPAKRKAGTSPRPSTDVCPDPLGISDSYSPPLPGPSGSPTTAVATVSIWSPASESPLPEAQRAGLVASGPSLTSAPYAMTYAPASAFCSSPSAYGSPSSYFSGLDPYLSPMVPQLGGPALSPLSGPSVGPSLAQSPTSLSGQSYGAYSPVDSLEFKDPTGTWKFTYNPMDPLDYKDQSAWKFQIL
Chain of ETV6 (P41212 whole entry): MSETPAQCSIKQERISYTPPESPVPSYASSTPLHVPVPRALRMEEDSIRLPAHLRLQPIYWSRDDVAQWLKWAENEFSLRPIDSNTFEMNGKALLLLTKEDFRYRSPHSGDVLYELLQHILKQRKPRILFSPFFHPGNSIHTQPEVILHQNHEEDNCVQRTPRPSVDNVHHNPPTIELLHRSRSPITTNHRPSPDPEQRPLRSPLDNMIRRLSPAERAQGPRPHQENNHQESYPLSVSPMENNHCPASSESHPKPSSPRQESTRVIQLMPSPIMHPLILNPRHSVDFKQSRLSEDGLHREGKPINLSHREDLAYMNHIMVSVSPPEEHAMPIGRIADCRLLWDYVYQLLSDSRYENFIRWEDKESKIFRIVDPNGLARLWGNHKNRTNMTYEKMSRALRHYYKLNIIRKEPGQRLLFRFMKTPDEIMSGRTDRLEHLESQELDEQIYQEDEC
Chain of ETV1 (P50549 whole entry): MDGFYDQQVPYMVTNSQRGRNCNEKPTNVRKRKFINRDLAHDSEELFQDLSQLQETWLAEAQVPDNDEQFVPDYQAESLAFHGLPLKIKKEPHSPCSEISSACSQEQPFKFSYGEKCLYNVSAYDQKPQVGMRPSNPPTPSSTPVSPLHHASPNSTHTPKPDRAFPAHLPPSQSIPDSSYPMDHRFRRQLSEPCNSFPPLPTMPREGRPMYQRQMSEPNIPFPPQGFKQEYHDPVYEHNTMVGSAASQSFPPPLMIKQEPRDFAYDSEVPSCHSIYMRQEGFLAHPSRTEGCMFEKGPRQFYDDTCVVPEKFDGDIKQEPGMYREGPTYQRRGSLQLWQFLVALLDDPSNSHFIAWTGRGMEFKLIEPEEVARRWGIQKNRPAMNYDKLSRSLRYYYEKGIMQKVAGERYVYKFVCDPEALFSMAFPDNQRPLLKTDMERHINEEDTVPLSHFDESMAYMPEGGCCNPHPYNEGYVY
Chain of ELF4 (Q99607 whole entry): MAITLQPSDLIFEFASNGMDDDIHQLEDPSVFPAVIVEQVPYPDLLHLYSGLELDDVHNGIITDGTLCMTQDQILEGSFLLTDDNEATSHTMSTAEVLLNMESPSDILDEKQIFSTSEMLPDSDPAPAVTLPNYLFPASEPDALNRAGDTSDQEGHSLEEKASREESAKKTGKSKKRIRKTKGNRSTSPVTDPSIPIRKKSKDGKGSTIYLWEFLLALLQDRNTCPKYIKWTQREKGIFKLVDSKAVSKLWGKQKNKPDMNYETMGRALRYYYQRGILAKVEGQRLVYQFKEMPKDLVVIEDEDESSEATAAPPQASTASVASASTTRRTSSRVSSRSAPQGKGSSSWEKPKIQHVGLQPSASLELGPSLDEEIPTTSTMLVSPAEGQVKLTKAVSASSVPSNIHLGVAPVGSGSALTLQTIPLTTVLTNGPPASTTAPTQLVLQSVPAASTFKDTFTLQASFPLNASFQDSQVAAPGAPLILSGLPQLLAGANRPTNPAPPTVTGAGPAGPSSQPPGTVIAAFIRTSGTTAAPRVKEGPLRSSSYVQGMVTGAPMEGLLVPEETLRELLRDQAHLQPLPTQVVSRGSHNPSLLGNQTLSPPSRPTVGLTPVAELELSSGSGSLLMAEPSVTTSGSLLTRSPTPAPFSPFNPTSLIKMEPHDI
Chain of HSF1 (Q00613 whole entry): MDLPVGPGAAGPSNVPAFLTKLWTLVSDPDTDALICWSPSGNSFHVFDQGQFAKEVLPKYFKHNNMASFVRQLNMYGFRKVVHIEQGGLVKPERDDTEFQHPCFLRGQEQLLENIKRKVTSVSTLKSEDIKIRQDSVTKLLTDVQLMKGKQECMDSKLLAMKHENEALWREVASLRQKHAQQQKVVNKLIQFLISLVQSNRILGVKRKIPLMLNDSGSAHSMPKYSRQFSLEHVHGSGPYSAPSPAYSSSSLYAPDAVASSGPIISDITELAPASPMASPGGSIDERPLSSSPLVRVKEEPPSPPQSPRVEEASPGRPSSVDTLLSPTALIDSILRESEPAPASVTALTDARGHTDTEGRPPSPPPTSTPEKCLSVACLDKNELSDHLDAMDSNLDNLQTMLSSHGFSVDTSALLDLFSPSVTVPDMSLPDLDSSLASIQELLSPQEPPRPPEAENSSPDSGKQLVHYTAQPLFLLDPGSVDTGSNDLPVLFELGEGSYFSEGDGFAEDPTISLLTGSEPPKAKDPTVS

As to TAGTTC, the binding signal with FEV is 1.28 fold enrichment (6-mer frequency, TF over GST control); in the assay with ETV5 it was 1.41 fold enrichment (6-mer frequency, TF over GST control); with HSF1 it was 1.45 fold enrichment (6-mer frequency, TF over GST control); in the assay with SPIC, 1.47 fold enrichment (6-mer frequency, TF over GST control); with ELF4, 1.43 fold enrichment (6-mer frequency, TF over GST control); with ELK4, 1.49 fold enrichment (6-mer frequency, TF over GST control). The binding signal was 1.4 fold enrichment (6-mer frequency, TF over GST control) in the assay with ETV2; 1.49 fold enrichment (6-mer frequency, TF over GST control) with ELF3; 1.23 fold enrichment (6-mer frequency, TF over GST control) with CRX; 1.4 fold enrichment (6-mer frequency, TF over GST control) with ETV1; 1.29 fold enrichment (6-mer frequency, TF over GST control) in the assay with ERF; 1.44 fold enrichment (6-mer frequency, TF over GST control) with ETV3L. Besides, the binding signal with ETS2 was 1.43 fold enrichment (6-mer frequency, TF over GST control); with SPDEF, 1.5 fold enrichment (6-mer frequency, TF over GST control); with ETV7, 1.31 fold enrichment (6-mer frequency, TF over GST control); in the assay with ELF5, 1.41 fold enrichment (6-mer frequency, TF over GST control); with ETV3, 1.49 fold enrichment (6-mer frequency, TF over GST control); in the assay with ETV6, 1.41 fold enrichment (6-mer frequency, TF over GST control).
